Assays:
Details in all cases: concentration: 1 μM,replicates: in singlicate; n = 1
SNARK = tested on: T1, SNARK
T1 construct: gene NUAK2

SNRK = tested on: SNRK
SRC = tested on: SRC
SRMS = tested on: SRMS
SRPK1 = tested on: SRPK1
SRPK2 = tested on: SRPK2
SRPK3 = tested on: SRPK3
STK16 = tested on: STK16
STK33 = tested on: STK33
STK35 = tested on: STK35
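Note: KINOMEscan kinase panel screen.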

Compound | %Inh (SNARK) [%] | %Inh (SNRK) [%] | %Inh (SRC) [%] | %Inh (SRMS) [%] | %Inh (SRPK1) [%] | %Inh (SRPK2) [%] | %Inh (SRPK3) [%] | %Inh (STK16) [%] | %Inh (STK33) [%] | %Inh (STK35) [%]
COc1cc(Nc2nccc(N3CCC(NC(=O)c4cccc(C#N)c4)C3)n2)cc(OC)c1OC (stereo not drawn) [GSK1379751] | 3 | 0 | 22 | 0 | 49 | 24 | 0 | 64 | 0 | 0
CCOC(=O)N1CCC(n2cnc(-c3ccc(F)cc3)c2-c2ccnc(N)n2)CC1 [SB-219952] | 0 | 10 | 0 | 0 | 9 | 0 | 28 | 6 | 0 | 38
O=C(Nc1n[nH]c2cc(-c3ccco3)ccc12)C1CC1 [SB-737447] | 11 | 9 | 0 | 3 | 62 | 0 | 66 | 49 | 0 | 0
Cc1n[nH]c2cc(Nc3ccnc(Nc4cccc(CN5CCOCC5)c4)n3)ccc12 [GW682569] | 25 | 0 | 77 | 0 | 92.2 | 13 | 65 | 90.8 | 0 | 0
O=C(NOCC1CC1)c1cc(Br)c(F)c(F)c1Nc1ccc(I)cc1Cl | 0 | 0 | 2 | 0 | 0 | 0 | 0 | 20 | 0 | 0
CNC(=O)c1ccccc1Nc1nc(Nc2cccc(CS(C)(=O)=O)c2)ncc1C.O=CO [GSK1520489] | 99 | 0 | 100 | 95.1 | 95.4 | 24 | 75 | 99.3 | 93.2 | 34
CC(C)S(=O)(=O)N1CCN(Cc2ccc3c(c2)nc(NC(=O)c2ccsc2)n3C[C@H](O)c2ccccc2)CC1 [GW635815] | 23 | 0 | 96.3 | 1 | 0 | 0 | 0 | 83 | 60 | 0
O=c1[nH]cc(-c2ccc(O)cc2)c2sc(-c3ccncc3)cc12 [GSK1033723] | 8 | 0 | 0 | 0 | 21 | 5 | 0 | 22 | 0 | 0
Cc1ccn2nc(-c3ccc(F)cc3)c(-c3ccncc3)c2c1.Cl [GW457859] | 7 | 52 | 0 | 0 | 13 | 68 | 0 | 1 | 0 | 0
CSc1nccc(-c2c(-c3ccc(F)cc3)ncn2CCCN2CCOCC2)n1.Cl [SB-217146] | 0 | 1 | 10 | 35 | 0 | 0 | 0 | 0 | 0 | 0
CC(=O)Nc1nc2cnc(Nc3cc(NC(=O)c4cccc(CC(C)(C)C#N)c4)ccc3C)nc2s1 | 0 | 17 | 56 | 0 | 46 | 0 | 9 | 25 | 0 | 0
Cn1cc(-c2cccc3c(N)c(C(N)=O)nnc23)cn1 | 9 | 11 | 0 | 24 | 45 | 11 | 39 | 11 | 27 | 8
OCCn1cc(-c2cnc3nnn(Cc4ccc5ncccc5c4)c3n2)cn1 | 0 | 0 | 0 | 0 | 0 | 4 | 0 | 0 | 0 | 0
Cn1ccc2ncnc(Oc3ccc(NC(=O)Nc4cccc(C(F)(F)F)c4)c(Cl)c3)c21 | 0 | 0 | 7 | 0 | 45 | 0 | 0 | 4 | 60 | 0
COc1ccc(Nc2nccc(N3CCC(NC(=O)c4cccc(C#N)c4)C3)n2)cc1 (stereo not drawn) [GSK1379730] | 0 | 0 | 19 | 0 | 36 | 0 | 0 | 2 | 10 | 0
COc1cccc(OC)c1C(=O)Nc1cccc(-c2nn3ccccc3c2-c2ccnc(Nc3cccc(F)c3)n2)c1 [GSK361065] | 91.2 | 0 | 21 | 0 | 28 | 0 | 4 | 29 | 26 | 0
Cn1ccc2ncnc(Oc3ccc(NC(=O)Nc4cccc(C(F)(F)F)c4)c(F)c3)c21 | 0 | 0 | 2 | 0 | 23 | 49 | 23 | 0 | 64 | 4

Compound | %Inh (SNARK) [%] | %Inh (SNRK) [%] | %Inh (SRC) [%] | %Inh (SRMS) [%] | %Inh (SRPK1) [%] | %Inh (SRPK2) [%] | %Inh (SRPK3) [%] | %Inh (STK16) [%] | %Inh (STK33) [%] | %Inh (STK35) [%]
Cc1ccc(C(=O)Nc2ccc(Oc3ccc4nc(NC(=O)C5CC5)cn4c3)c(F)c2)c(=O)n1-c1ccccc1 | 0 | 0 | 11 | 0 | 0 | 23 | 25 | 17 | 24 | 0
COC(=O)c1cccc(NC(=O)NC2CCN(c3ccnc(NCc4ccc(F)cc4)n3)CC2)c1 [GSK1379860] | 0 | 0 | 0 | 0 | 61 | 0 | 0 | 0 | 0 | 0
C[C@@H]1CNc2c(sc3ccc4nc(-c5ccc(O)cc5)ccc4c23)C(=O)N1 | 85 | 2 | 0 | 0 | 0 | 0 | 24 | 30 | 78 | 9
COc1cc2c(Nc3ccc(NC(=O)c4ccccc4)cc3)ncnc2cc1OCCCN1CCOCC1 [GSK301329] | 7 | 0 | 20 | 19 | 0 | 0 | 2 | 12 | 41 | 4
COc1cc2ncn(-c3cc(OCC4CCCCC4)c(C(N)=O)s3)c2cc1OC [GSK204559] | 15 | 0 | 21 | 0 | 84 | 0 | 31 | 4 | 12 | 30
CC(C(=O)NC1CCN(c2ccnc(Nc3ccc(F)cc3)n2)C1)c1ccc(Cl)cc1 (stereo not drawn) [GSK1379713] | 0 | 0 | 0 | 0 | 20 | 0 | 18 | 0 | 5 | 0
Cn1ccc2ncnc(Oc3ccc(NC(=O)Nc4cnn(C(C)(C)C)c4)c(Cl)c3)c21 | 10 | 0 | 82 | 0 | 74 | 11 | 0 | 16 | 7 | 0
Cl.Nc1n[nH]c2cc(-c3ccccn3)ccc12 [GSK2189892] | 18 | 0 | 0 | 0 | 0 | 0 | 0 | 22 | 0 | 0
COc1cccc(CNC(=O)NC2CCN(c3ccnc(Nc4cc(OC)c(OC)c(OC)c4)n3)C2)c1 (stereo not drawn) [GSK1379765] | 45 | 0 | 24 | 0 | 39 | 0 | 73 | 64 | 0 | 8
CN1CCN(CCCNc2nccc(-c3c(-c4ccc(F)cc4)nn4cc(C(N)=O)ccc34)n2)CC1 [GW622475] | 14 | 0 | 19 | 0 | 43 | 0 | 1 | 25 | 26 | 0
Cc1nnc(-c2ccc3occ(-c4ccc(S(C)=O)cc4)c3n2)o1 (stereo not drawn) | 0 | 0 | 0 | 0 | 0 | 0 | 0 | 11 | 0 | 45
C[C@@H](Oc1cc(-n2cnc3ccc(-c4ccncc4)cc32)sc1C(N)=O)c1ccccc1Cl [GSK483724] | 51 | 0 | 5 | 0 | 73 | 0 | 25 | 80 | 19 | 0
Cn1ccc2ncnc(Oc3ccc(NC(=O)Nc4ccnc(C(F)(F)F)c4)c(Cl)c3)c21 | 0 | 0 | 13 | 0 | 49 | 0 | 0 | 0 | 0 | 15
COC(=O)Nc1nc2cc(Oc3ccc(NC(=O)Nc4cc(C(F)(F)F)ccc4Cl)cc3)ccc2[nH]1.Cl [GW697465] | 0 | 0 | 1 | 0 | 41 | 32 | 3 | 0 | 57 | 0
Cc1ccc2c(-c3ccnc(Nc4ccc(C(F)(F)F)cc4)n3)cnn2n1 [GW819776] | 0 | 0 | 0 | 28 | 14 | 0 | 26 | 48 | 52 | 0
c1ccc(Oc2ccc(Nc3ccnc4ccc(-c5ccccn5)cc34)cc2)cc1 [GW407034] | 0 | 0 | 17 | 94.9 | 0 | 0 | 17 | 0 | 0 | 31

— paper PMC5540273 (PLoS ONE, 2017)
